From PubChem BioAssay (EPA / NIEHS) come the findings set out here.

The structures appear in SMILES notation. Results filed as inconclusive are left out. Calls of active or inactive are those of the source. The calls were made as follows, unless noted: active = hit-call score of the fitted dose curve at least 0.9, where 1 is the maximum; inactive = score below 0.9.

System in the first assay: not listed separately
Put plainly: IUF_NPC2-5_cell_number_120hr: Cell Number Assessment at 120 hours in the Leibniz Research Institute for Environmental Medicine (IUF) Neural Progenitor Cell Migration and Differentiation Assay (NPC2-5) (AID 2284308).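 Also: count of Hoechst-stained nuclei in migration zone around plated human neural progenitor spheres.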
Conditions: not given
The method, then:
IUF_NPC2-5 is a cell-based, multiplexed assay that uses hNPC, a human primary neural progenitor cells, with measurements taken at 72 or 120 hours after chemical dosing in a 96-well plate. Human neural progenitor cells (hNPC) are generated from human fetal brain cortex at gestational week (GW) 16-19. In the neural progenitor cell migration and differentiation assay (NPC2-5), hNPCs grown as spheres are plated on an extracellular matrix and migrate and differentiate out of the sphere core. The processes radial glia migration, neuronal and oligodendrocyte migration as well as neuronal differentiation, neuronal morphology and oligodendrocyte differentiation are studied using automated phase contrast imaging and automated fluorescence imaging in combination with high content image analysis. In parallel, the cell viability is assessed using an alamar blue viability assay and the cytotoxicity using a lactate dehydrogenase dependent membrane integrity assay.IUF_NPC2-5_cell number_120hr is one of 12 assay components measured from the IUF_NPC2-5 assay. The cell number at 120 hr is assessed as the number of all Hoechst-positive nuclei identified in the migration area (see IUF_NPC2a_ glia_migration_120hr).Data from the IUF_NPC2-5_cell_number_120hr component was analyzed at the endpoint IUF_NPC2-5_cell_number_120hr in the positive analysis fitting direction relative to DMSO as the negative control and baseline of activity. Using a type of viability reporter, gain or loss-of-signal activity can be used to understand viability effects.
Culture protocol: After the cell expansion period the cells are cultured for up to four weeks in which they are passaged every week as described in 3.6. Between one to three days after passaging spheres at a size of 0.3 mm are picked for the test method. For the assessment of neural progenitor cell migration and differentiation, the spheres are plated on poly-D-lysine/laminin coated 96-well flat bottom plates in differentiation medium (N2) to initiate migration and differentiation. Thereby one 0.3 mm big sphere is plated in the middle of a well. The differentiation medium consists of DMEM and Ham's F12 at a ratio of 3 to 1 supplemented with 1% N2 and 1% penicillin and streptomycin. Within 5 days NPCs radially migrate out of the sphere core and differentiate into radial glia cells (nestin positive), neurons (TUBB3 positive), oligodendrocytes (O4 positive) and astrocytes (GFAP positive). Cultivation during the test method is performed at 37C and 5% CO2 at a ph of 7.2-7.6.Exposure: 0.3 mm big hNPC are plated in the already prepared test conditions. Exposure starts at day 0 of differentiation and is continued over five days of differentiation until the experiment is terminated. Cells are fed with fresh medium at day 3 of differentiation. Therefore, half of the test condition solution (e.g. solvent control or compound dilution) is replaced by freshly prepared test condition solution.Test Method: Migration distance and cytotoxicity is determined after 72 hours based on brightfield images of each well. The assay is terminated by the assessment of cell viability and cytotoxicity as well as cell fixation after 120 h. Immunocytochemistry is performed for Hoechst positive nuclei, TUBB3 positive neurons and O4 positive oligodendrocytes. On the ICC images, migration after 120 hours, neuronal and oligodendrocyte number, neuronal morphology and neuron/oligodendrocyte specific migration is assessed. immunocytochemical staining (ICC) generates an image for each sphere. The plates are scanned using an automated high content imaging device and all nuclei and their positions are determined automatically based on their intensity and size. Images are imported to the Omnisphero software to run the image analysis that measures the following endpoints. The method is set up for 8 test conditions including 7 compound concentrations and one SC. The test conditions are prepared in a serial dilution from the stock solution. […]
On to `O=P(Oc1ccccc1)(Oc1ccccc1)Oc1ccccc1`, for which the result was inactive.

On to `O=S1(=O)OCC2C(CO1)C1(Cl)C(Cl)=C(Cl)C2(Cl)C1(Cl)Cl` (centres undefined), for which the outcome was inactive.

Take `CCOP(=S)(OCC)SCSCC`: the result was inactive.

With `O=C(O)C(F)(OC(F)(F)C(F)(F)C(F)(F)F)C(F)(F)F` (centres undefined), the compound was classed as inactive.

`CCCCOCCOP(=O)(OCCOCCCC)OCCOCCCC`: the compound was called inactive.

For the compound `CCOc1ccc(C(C)(C)COCc2cccc(Oc3ccccc3)c2)cc1`, the compound was called inactive.

On to `CC(C)(C)c1ccccc1OP(=O)(Oc1ccccc1)Oc1ccccc1`, for which the result was inactive.

In the case of `CO/N=C(/C(=O)OC)c1ccccc1COc1ccccc1C`, the AC50 was 19.7 µM (active).

On to `CCCCC(CC)COP(=O)(Oc1ccccc1)Oc1ccccc1` (centres undefined), for which the call was inactive.

System in a further assay: not listed separately
Nature of the assay: IUF_NPC2-5_viability_120hr: Viability Assessment at 120 hours in the Leibniz Research Institute for Environmental Medicine (IUF) Neural Progenitor Cell Migration and Differentiation Assay (NPC2-5) (AID 2284312).
Conditions: not given
A digest of the protocol: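 Human fetal neural progenitor spheres (0.3 mm) plated on poly-D-lysine/laminin in N2 differentiation medium, exposed 120 h with half-medium refresh at day 3. Viability by alamar blue resazurin fluorescence; 7 concentrations, DMSO max 0.1%.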
For the compound `O=P(Oc1ccccc1)(Oc1ccccc1)Oc1ccccc1`, the result was inactive.

As to `O=S1(=O)OCC2C(CO1)C1(Cl)C(Cl)=C(Cl)C2(Cl)C1(Cl)Cl` (centres undefined), the compound was called inactive.

`CCOP(=S)(OCC)SCSCC`: the compound was classed as inactive.

On to `O=C(O)C(F)(OC(F)(F)C(F)(F)C(F)(F)F)C(F)(F)F` (centres undefined), for which the call was inactive.

Consider `CCCCOCCOP(=O)(OCCOCCCC)OCCOCCCC`, for which the compound was called inactive.

As for `CCOc1ccc(C(C)(C)COCc2cccc(Oc3ccccc3)c2)cc1`, the call was inactive.

On to `CC(C)(C)c1ccccc1OP(=O)(Oc1ccccc1)Oc1ccccc1`, for which the result was inactive.

Turning to `CO/N=C(/C(=O)OC)c1ccccc1COc1ccccc1C`, the compound was called inactive.

As to `CCCCC(CC)COP(=O)(Oc1ccccc1)Oc1ccccc1` (centres undefined), the compound was classed as inactive.

The test system of the next assay is IYD (gene 389434). Nature of the assay: CCTE_GLTED_hIYD: CCTE's human Iodotyrosine Deiodinase (xIYD) Inhibition Assay, Great Lakes Toxicology and Ecology Division (GLTED) Lab (AID 2284317; active = hit-call score of the fitted dose curve at least 0.9, where 1 is the maximum;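 also: cell-free human IYD enzyme made in baculovirus insect cells; iodide freed from monoiodotyrosine measured by cerium arsenite color change at 420 nm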).
Conditions: not given
A digest of the protocol: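 hIYD: baculovirus-expressed human IYD deiodinated monoiodotyrosine for 3 h with test chemical; free iodide was measured by Sandell-Kolthoff absorbance at 420 nm and normalized to MNT and DMSO/NaOH controls.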
For the compound `CCCCc1ccc(O)cc1`, the compound was classed as inactive.

Turning to `O=c1ssc(Cl)c1Cl`, the compound was called inactive.

Turning to `CCCCCCCc1ccc(O)cc1`, the AC50 was 52.4 µM (active).

System in the next assay: not listed separately
Put plainly: CCTE_Mundy_HCI_iCellGluta_NOG_NeuriteLength: CCTE's Neurite Outgrowth Assay in iCellGluta cells for Neurite Length, Mundy Lab (AID 2284318; active = hit-call score of the fitted dose curve at least 0.9, where 1 is the maximum).
Conditions: not given
A digest of the protocol: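 Automated high-content imaging of betaIII-tubulin (Alexa Fluor-488) and Hoechst-stained cells gave neurite length, normalized to the DMSO baseline.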
Turning to `CCOP(=S)(OCC)SCSCC`, the call was inactive.

In the case of `O=C(O)C(F)(OC(F)(F)C(F)(F)C(F)(F)F)C(F)(F)F` (centres undefined), the outcome was inactive.

For the compound `O=C(O)C=CC(F)(C(F)(F)F)C(F)(F)F`, the outcome was inactive.

For `CCOc1ccc(C(C)(C)COCc2cccc(Oc3ccccc3)c2)cc1`, the outcome was inactive.

For `O=C(O)C(F)(F)OC(F)(F)C(F)(F)OC(F)(F)C(=O)O`, the call was inactive.

For `CO/N=C(/C(=O)OC)c1ccccc1COc1ccccc1C`, the AC50 was 19.7 µM (active).

For `O=C(O)C(F)(F)OC(F)(F)C(F)(F)OC(F)(F)F`, the compound was called inactive.

System in a further assay: not listed separately
Put plainly: CCTE_Deisenroth_5AR_NBTE_donor: CCTE's 5alpha-reductase NanoBRET Target Engagement Assay […], Deisenroth Lab (AID 2284319). To be noted: actives raise or lower the signal. The method, then:
CCTE_Deisenroth_5AR NBTE (5alpha-reductase NanoBRET Target Engagement Assay) is a cell-based, single-readout assay that uses HEK293T, a human kidney cell line, with measurements taken at 5 hours after chemical dosing in a 384 well plate. This assay includes a primary and secondary screen as well as an autofluorscence screen.CCTE_Deisenroth_5AR NBTE_donor is one of four assay components measured from the CCTE_Deisenroth_5AR NBTE assay. It is designed to make measurements of donor luminescence, as detected by bioluminescence intensity emission signals using spectrometry technology.Data from the assay component CCTE_Deisenroth_5AR NBTE_donor was analyzed into 1 assay endpoint. This assay endpoint, CCTE_Deisenroth_5AR NBTE_donor, was analyzed with bidirectional fitting relative to DMSO as the negative control and baseline of activity. Using a type of inducible reporter, gain or loss-of-signal activity can be used to understand changes in the donor luminescence as related to 5alpha-reductase catalytic function. Furthermore, this assay endpoint can be referred to as a secondary readout, because this assay has produced multiple assay endpoints where this one serves an artifact detection function.
For transient expression of the SRD5A2-NanoLuc fusion protein, HEK293T cells are reverse transfected with pNLF1-C-SRD5A2 expression vector and incubated for 20 hours to facilitate fusion protein expression. For assay setup, 384-well non-binding surface (NBS) microplates are pre-dispensed with test chemical across an 8-point concentration series (10 nM - 29.9 uM) with two technical replicates per run. Cell suspensions are dispensed into the microplates and incubated with test chemical for a duration of three hours. Following pre-incubation with test chemical, the testosterone tracer is dispensed into each well and incubated an additional two hours. The total incubation period with test chemical is five hours, with testosterone tracer added the final two hours to reach target engagement equilibrium. For the NanoBRET endpoint measurements, a solution of Nano-Glo substrate and extracellular NanoLuc inhibitor solution is added to each test well and immediately scanned on a plate reader configured with multichromatic emission settings for donor luminescence ([…]) and acceptor fluorescence ([…]). DMSO solvent controls are included as baseline control. Plate-matched samples are run with mock tracer conditions or testosterone tracer to discriminate any potential non-specific substrate interference.
For the compound `O=C(O)C1C(C(=O)O)C2(Cl)C(Cl)=C(Cl)C1(Cl)C2(Cl)Cl` (centres undefined), the compound was called inactive.

A word on the AC50: it is the concentration at which the activity in the assay is half-maximal.
